A short description of experiment [1]: viability loss in pontine glioma line – cell-based, SU-DIPG-XXV, MIPE5.0, CellTiter-Glo, qHTS, dose response (AID 1347065; cut-off not given, nearly all actives have AC50 up to about 26 µM;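 further: cells exposed to compound for 48 hours before ATP readout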). The following applies: CellTiter-Glo ATP luminescence.
Experiment [2] can be described thus: SU-DIPG-VI glioma cell viability, MIPE4.0 library, CellTiter-Glo luminescence, qHTS (AID 1347066; cut-off not given, nearly all actives have AC50 up to about 30 µM;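 further: cells exposed to compound for 48 hours before readout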). The following applies: CellTiter-Glo ATP luminescence. On the technique in general: ATP-based viability assays read luminescence as a measure of living cells.
Experiment [3] in a line: JHH-DIPG-1 glioma cell viability, MIPE5.0 library, CellTiter-Glo luminescence, qHTS (AID 1347067; cut-off not given, nearly all actives have AC50 up to about 26 µM;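 further: cells exposed to compound for 48 hours before readout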). The following applies: JHH-DIPG-1 glioma viability, CellTiter-Glo ATP luminescence.
Experiment [4] can be described thus: SU-DIPG-XXV glioma cell viability, MIPE5.0 library, qHTS (AID 1347068; cut-off not given, nearly all actives have IC50 up to about 30 µM).
A short description of experiment [5]: modifiers of HSF1 nuclear foci, imaging, Selleck Cancer Library (AID 1347162; in the data active means plate-normalised HSF1 focus index below about 0.46). Conditions: human cells, at 10 µM; SSMD: measured here: HSF1 foci SSMD mean; cell count: measured here: cell number; plate-normalised HSF1 focus index: stronger effect = lower value.
Experiment [6] can be described thus: phospholipid biosynthesis inhibitors in animal cells, primary screen, cell-based, LOPAC library, screen 4 (AID 1347384; call rule not given here). Conditions: phospholipid biosynthesis inhibition screen, at 10 µM.
A short description of experiment [7]: ovarian cancer cell viability with rucaparib, profiling panel, oncology-focused library, rucaparib conditional (AID 1508598). Conditions: patient-derived ovarian cancer cells, CellTiter-Glo viability, 144 h, stronger effect = lower value.
In experiment [8] the target is NAD(+) hydrolase SARM1 (Homo sapiens) (UniProt Q6SZW1). The experiment is described as follows: SARM1 TIR NADase inhibitors, cell lysate, NAD-Glo luminescence (AID 1508614;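 active means compound whose remaining NAD level is above about 45 nM, limit read from the data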). Conditions: SAM-TIR HEK293T lysate NADase, at 1 µM, stronger effect = higher value.
The target of experiment [9] is Mitogen-activated protein kinase 7 (Homo sapiens) (UniProt Q13164). The experiment is described as follows: ERK5 transactivation activators in reporter cells, primary screen, cell-based, HTS (AID 1508626;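 active means luciferase signal above three times the same-plate solvent-only control wells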;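 further: luciferase driven by Gal4-ERK5 fusion binding five Gal4 sites before minimal TATA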). Conditions: HeLa Gal4-ERK5 transactivation, 18 h, at 5 µM, stronger effect = higher value.
Experiment [10] is described as follows: viability rescue of complex I mutant cybrids, primary screen, cell-based, galactose medium, ATP luminescence (AID 1645843;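 active means z-score of at least 1.8 in each of two replicates, scored against plate mean and spread of sample wells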;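 further: positive z means more ATP and so rescue of galactose-driven cybrid death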). Conditions: complex I mutant cybrid cells, 72 h, stronger effect = higher value.
Experiment [11] is described as follows: survival rescue of mitochondrial mutant cells in low glucose, primary screen, MELAS cybrids, Rieske KO mouse fibroblasts, CellTiter-Glo (AID 1508586;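 active means mean z-score across replicates of 1.96 or higher in either the MELAS or the Rieske mutant cell line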;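 further: z relative to plate mean and SD of compound and empty wells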).
A short description of experiment [12]: sensitizers of A549 cells to miR-34 induction, primary screen, imaging, A549 dox-inducible miR-34, nuclei and caspase counts (AID 1347080;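 active means compounds whose cell count with miR-34 switched on is under 0.7 times the count with it off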). Conditions: A549 miR-34 inducible, Hoechst nuclei count, 48 h.
The mark [13] stands for this setting: MELAS cybrid survival, CellTiter-Glo 48 h, stronger effect = higher value.
Setting [14] is: Rieske KO mouse fibroblast survival, CellTiter-Glo 72 h.
Setting [15] is: stronger effect = lower value, cell number ratio, induced over uninduced.
[16] abbreviates: measured here: relative caspase fold change +Dox/-Dox.
[17] abbreviates: measured here: total cells with miR-34 induction, stronger effect = lower value.
[18] abbreviates: measured here: total cells without miR-34 induction.

Molecules are shown by their SMILES. Where “and” joins values, the source holds several entries; their conditions need not be identical. Equal entries are not always repeated. Inconclusive results are not listed. Calls of active or inactive are those of the source.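 How the source made its calls, unless noted: active means normalized viability below 100% at a tested concentration; inactive means the rest.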

Sequence of Mitogen-activated protein kinase 7 (Homo sapiens) (Q13164 whole entry, looked up, the tested form may be a part): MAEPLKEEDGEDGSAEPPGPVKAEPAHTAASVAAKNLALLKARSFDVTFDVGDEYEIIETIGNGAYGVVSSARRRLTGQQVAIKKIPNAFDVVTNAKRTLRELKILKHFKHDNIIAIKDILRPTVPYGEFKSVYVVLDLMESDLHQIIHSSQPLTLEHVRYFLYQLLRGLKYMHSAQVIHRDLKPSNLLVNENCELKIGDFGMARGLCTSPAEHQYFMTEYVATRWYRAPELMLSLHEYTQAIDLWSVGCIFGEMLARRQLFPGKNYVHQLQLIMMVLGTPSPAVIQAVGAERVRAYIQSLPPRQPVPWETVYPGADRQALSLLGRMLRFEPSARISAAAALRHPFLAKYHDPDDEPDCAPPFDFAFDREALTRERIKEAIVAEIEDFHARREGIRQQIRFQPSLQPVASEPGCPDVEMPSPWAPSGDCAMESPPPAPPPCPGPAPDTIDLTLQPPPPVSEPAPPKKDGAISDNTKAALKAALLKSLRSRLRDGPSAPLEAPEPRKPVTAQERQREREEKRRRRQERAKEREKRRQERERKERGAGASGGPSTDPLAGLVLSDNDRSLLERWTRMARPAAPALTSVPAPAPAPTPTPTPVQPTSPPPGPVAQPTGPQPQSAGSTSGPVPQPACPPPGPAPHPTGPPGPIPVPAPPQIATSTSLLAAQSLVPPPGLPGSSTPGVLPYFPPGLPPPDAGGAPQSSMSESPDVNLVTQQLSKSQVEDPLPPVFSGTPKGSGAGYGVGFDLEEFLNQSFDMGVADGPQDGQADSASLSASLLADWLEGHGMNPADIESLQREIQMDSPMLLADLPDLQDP
Sequence of NAD(+) hydrolase SARM1 (Homo sapiens) (Q6SZW1 whole entry, looked up, the tested form may be a part): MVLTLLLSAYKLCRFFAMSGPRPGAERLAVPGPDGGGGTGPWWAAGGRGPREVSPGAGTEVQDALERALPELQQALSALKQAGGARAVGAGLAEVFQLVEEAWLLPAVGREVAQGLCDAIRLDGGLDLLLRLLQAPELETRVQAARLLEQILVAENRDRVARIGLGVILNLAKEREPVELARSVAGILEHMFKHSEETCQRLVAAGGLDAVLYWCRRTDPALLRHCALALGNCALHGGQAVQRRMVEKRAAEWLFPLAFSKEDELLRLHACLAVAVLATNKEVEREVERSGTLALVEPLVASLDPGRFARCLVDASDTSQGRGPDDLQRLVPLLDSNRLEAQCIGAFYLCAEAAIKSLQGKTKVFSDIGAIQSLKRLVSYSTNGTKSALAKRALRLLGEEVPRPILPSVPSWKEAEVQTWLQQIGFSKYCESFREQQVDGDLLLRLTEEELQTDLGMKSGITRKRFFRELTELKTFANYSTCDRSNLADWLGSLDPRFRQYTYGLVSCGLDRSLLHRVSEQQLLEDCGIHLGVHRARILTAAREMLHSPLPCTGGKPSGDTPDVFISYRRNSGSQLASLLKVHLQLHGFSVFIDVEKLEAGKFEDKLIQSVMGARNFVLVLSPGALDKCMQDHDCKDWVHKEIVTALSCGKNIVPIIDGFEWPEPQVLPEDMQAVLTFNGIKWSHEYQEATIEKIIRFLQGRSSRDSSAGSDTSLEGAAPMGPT

As a reminder, the viability is a read-out of living cells in per cent, often relative to untreated cells. Turning to `COc1ccccc1OCC(O)CN1CCN(CC(=O)Nc2c(C)cccc2C)CC1` (stereo not drawn), the compound was called inactive in experiment [1], in [2], in experiment [3], in [4] and in [6]. In addition, in experiment [5], the SSMD was found to be 2.29. In experiment [5], the cell count was 7450. Also, the plate-normalised HSF1 focus index in [5] was 1.14 (inactive). Moreover, the viability in experiment [7] (at 0.000305 µM, OCI-C5x cells, with rucaparib 10 µM, 100% = cells with rucaparib alone) is 108% (inactive); in [7] (at 0.000305 µM, OCI-C5x cells, without rucaparib) it was 113% (inactive); in [7] (at 0.000305 µM, OCI-P5x cells, with rucaparib 20 µM, 100% = cells with rucaparib alone), 102% (inactive); in experiment [7] (at 0.000305 µM, OCI-P5x cells, without rucaparib), 108% (inactive); in [7] (at 0.00122 µM, OCI-C5x cells, with rucaparib 10 µM, 100% = cells with rucaparib alone), 114% (inactive); in experiment [7] (at 0.00122 µM, OCI-C5x cells, without rucaparib), 124% (inactive). Moreover, the viability was 96% (active) in [7] (at 0.00122 µM, OCI-P5x cells, with rucaparib 20 µM, 100% = cells with rucaparib alone); 106% (inactive) in experiment [7] (at 0.00122 µM, OCI-P5x cells, without rucaparib); 115% (inactive) in [7] (at 0.00488 µM, OCI-C5x cells, with rucaparib 10 µM, 100% = cells with rucaparib alone); 113% (inactive) in experiment [7] (at 0.00488 µM, OCI-C5x cells, without rucaparib); 93.5% (active) in experiment [7] (at 0.00488 µM, OCI-P5x cells, with rucaparib 20 µM, 100% = cells with rucaparib alone); 109% (inactive) in [7] (at 0.00488 µM, OCI-P5x cells, without rucaparib). In addition, the viability in experiment [7] (at 0.0195 µM, OCI-C5x cells, with rucaparib 10 µM, 100% = cells with rucaparib alone) is 106% (inactive); in [7] (at 0.0195 µM, OCI-C5x cells, without rucaparib) it was 107% (inactive); in [7] (at 0.0195 µM, OCI-P5x cells, with rucaparib 20 µM, 100% = cells with rucaparib alone), 94.5% (active); in [7] (at 0.0195 µM, OCI-P5x cells, without rucaparib), 108% (inactive); in experiment [7] (at 0.0781 µM, OCI-C5x cells, with rucaparib 10 µM, 100% = cells with rucaparib alone), 108% (inactive); in [7] (at 0.0781 µM, OCI-C5x cells, without rucaparib), 114% (inactive). For the same compound, the viability in [7] (at 0.0781 µM, OCI-P5x cells, with rucaparib 20 µM, 100% = cells with rucaparib alone) was 101% (inactive); in experiment [7] (at 0.0781 µM, OCI-P5x cells, without rucaparib) it was 106% (inactive); in experiment [7] (at 0.313 µM, OCI-C5x cells, with rucaparib 10 µM, 100% = cells with rucaparib alone), 110% (inactive); in [7] (at 0.313 µM, OCI-C5x cells, without rucaparib), 118% (inactive); in experiment [7] (at 0.313 µM, OCI-P5x cells, with rucaparib 20 µM, 100% = cells with rucaparib alone) it was 94.5% (active); in experiment [7] (at 0.313 µM, OCI-P5x cells, without rucaparib), 107% (inactive). Moreover, the viability in experiment [7] (at 1.25 µM, OCI-C5x cells, with rucaparib 10 µM, 100% = cells with rucaparib alone) is 102% (inactive); in experiment [7] (at 1.25 µM, OCI-C5x cells, without rucaparib), 121% (inactive); in experiment [7] (at 1.25 µM, OCI-P5x cells, with rucaparib 20 µM, 100% = cells with rucaparib alone), 104% (inactive); in [7] (at 1.25 µM, OCI-P5x cells, without rucaparib) it was 92.6% (active); in experiment [7] (at 5 µM, OCI-C5x cells, with rucaparib 10 µM, 100% = cells with rucaparib alone), 67.5% (active); in [7] (at 5 µM, OCI-C5x cells, without rucaparib) it was 39.4% (active). The viability in experiment [7] (at 5 µM, OCI-P5x cells, with rucaparib 20 µM, 100% = cells with rucaparib alone) was 49.6% (active); in [7] (at 5 µM, OCI-P5x cells, without rucaparib), 23.6% (active). In [8], the remaining NAD is 10 nM (inactive). Also, the luciferase signal in experiment [9] was 56 AU (inactive). The z-score in experiment [10] was -0.345 (inactive) and -0.115 (inactive) and 0.005 (inactive).

For the compound `Cc1ccccc1N1C(=O)c2cc(S(N)(=O)=O)c(Cl)cc2NC1C` (stereo not drawn), the call in [1], in experiment [2], in experiment [3], in experiment [4] and in experiment [6] was inactive. In addition, the z-score in [11] (setting [13]) is -0.2 (inactive) and 0.948 (inactive); in experiment [11] (setting [14]), 0.325 and -0.0446; in [10] it was -0.04 (inactive). Also, the remaining NAD in experiment [8] is 10 nM (inactive). The luciferase signal in experiment [9] is 64 AU (inactive).

Turning to `CC(C)[C@H](N)C(=O)OCCOCn1cnc2c(=O)[nH]c(N)nc21`, the call in [1], in experiment [3] and in [4] was inactive. Further, the fold change in experiment [12] (setting [15]) is 0.847 (inactive); in experiment [12] (setting [16]), 1.65. The cell count is 9730 in experiment [12] (setting [17]) and 11500 in experiment [12] (setting [18]). Besides, the z-score in experiment [11] (setting [13]) is 0.38 (inactive) and 0.156 (inactive); in experiment [11] (setting [14]) it was 0.16 and -0.416; in experiment [10], 0.625 (inactive). For the same compound, the remaining NAD in experiment [8] is 10 nM (inactive). Besides, the luciferase signal in [9] was 32 AU (inactive).

Regarding `CN(CCOc1ccc(NS(C)(=O)=O)cc1)CCc1ccc(NS(C)(=O)=O)cc1`, the compound was classed as inactive in experiment [1], in experiment [2], in [4] and in [6]. In addition, the z-score is -0.0974 (inactive) and 0.133 (inactive) and -0.631 (inactive) in experiment [11] (setting [13]); -0.727 and -0.208 and -0.315 in experiment [11] (setting [14]); 0.355 (inactive) and 0.06 (inactive) and 0.77 (inactive) in [10].

For `O=C(O)/C=C/c1ccc(Cn2ccnc2)cc1`, the compound was classed as inactive in [1], in experiment [2] and in [4]. Moreover, the z-score in [11] (setting [13]) is -1.23 (inactive) and 0.348 (inactive); in [11] (setting [14]), 0.0439 and 0.14; in experiment [10] it was 0 (inactive) and 0.26 (inactive).

In the case of `Cc1cn[nH]c1`, the compound was classed as inactive in experiment [1], in experiment [3], in experiment [4] and in experiment [6]. The fold change in experiment [12] (setting [15]) was 0.994 (inactive) and 0.902 (inactive); in experiment [12] (setting [16]) it was 0.844 and 2.49. Also, the cell count was 10200 and 12000 in experiment [12] (setting [17]); 10200 and 13300 in experiment [12] (setting [18]). The z-score in experiment [11] (setting [13]) is 0.667 (inactive); in [11] (setting [14]), 0.0381; in experiment [10] it was 0.65 (inactive). Also, the remaining NAD in experiment [8] was 10 nM (inactive). For the same compound, in [9], the luciferase signal is 44 AU (inactive).

For orientation: AC50 means the concentration giving half of the maximal activity seen. For the compound `CCN(CC)CCOc1ccc(/C(=C(\Cl)c2ccccc2)c2ccccc2)cc1`, the AC50 in [1] was 13.2 µM (active). The compound was called inactive in [2] and in [4]. Besides, the figures for the fold change in [12] (setting [15]) and in experiment [12] (setting [16]) were 0.868 (inactive) and 0.906, respectively. Besides, the cell count in experiment [12] (setting [17]) turned out to be 10700; in [12] (setting [18]) it was 12300.

Source of the values: PubChem BioAssay.
